ALDH1A1 block: inhibitors of human aldehyde dehydrogenase 1A1; Purified ALDH1A1, NADH fluorescence, propionaldehyde substrate; Potency, µM (highest dose often 75.3 µM), usual class: inhibitors; 220,000 tested, 7.3% active
PNC assembly inh: blocks assembly of the perinucleolar compartment | PC3M PTB-GFP, PNC prevalence imaging, 16 h; active compounds read low | activity change (PNC), negative = inhibition, % at 10 µM | 140,000 tested, 3.1% active;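 active = readout at or below -70, meaning at least 70% loss of cells showing the perinucleolar compartment, a nuclear body marking cancer cells; inconclusive = readout between -30 and a set limit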
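PC3M cells stably expressing PTB-GFP, 750–1000 cells/well, treated 16 h at 37 °C with compound (23 nl of library stock), in duplicate. After paraformaldehyde fixation and Hoechst stain, imaged at 20x; PNC prevalence scored by image analysis.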
HPGD block: blocks human HPGD enzyme activity; P15428; purified HPGD, NADH fluorescence kinetic, PGE2 substrate; Potency, µM, actives largely listed as inhibitors; 150,000 tested, 4.3% active; AID 894
Target sequence (P15428 whole entry, looked up): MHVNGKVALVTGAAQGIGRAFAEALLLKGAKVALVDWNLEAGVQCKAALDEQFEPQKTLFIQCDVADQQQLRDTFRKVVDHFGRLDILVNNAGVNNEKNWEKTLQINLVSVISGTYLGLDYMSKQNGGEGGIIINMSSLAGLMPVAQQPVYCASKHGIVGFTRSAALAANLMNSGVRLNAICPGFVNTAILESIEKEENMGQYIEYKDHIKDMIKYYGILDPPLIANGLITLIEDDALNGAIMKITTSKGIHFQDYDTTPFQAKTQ
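NADH formation kinetics: reaction with 30 uM PGE2 and 1 mM NAD+ (final), 20 nM enzyme, Tris-HCl pH 8 with Tween 20, after 15 min compound preincubation at room temperature. Fluorescence change, last versus first of five reads.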
Each line names hits and unclear results; the compound was inactive in the other large screens. The list is not random: actives were taken first. Their share in the collection is about 11%. Unless noted, calls follow the shape of the dose curve; as a rule, active = well fitted inhibition curve with a large enough effect (not every such curve was filed as active); inconclusive = small, poorly fitted or top-dose-only effect, or another doubt; inactive = no such curve, though single readings can be large or run the other way.

CCCCC/C=C\C=C\C(O)CCCCCCCC(=O)O (stereo unspecified)	none (no result: PNC assembly inh)
CCN(CC(=O)NC(=O)NCc1ccco1)Cc1nc2ccccc2c(=O)[nH]1	ALDH1A1 block 10µM
COc1ccc(C(=O)NC(=S)NC(C)(C)C)cc1Br	ALDH1A1 block inconclusive
COc1ccc(C2=NN(CN3C(=O)C(=O)c4ccccc43)C(c3ccc(OC)cc3)C2)cc1 (stereo unspecified)	ALDH1A1 block 0.11µM, PNC assembly inh inconclusive
COc1ccccc1Nc1ncc(C(=O)N2CCC(C(N)=O)CC2)c2ccccc12	none
CCOc1cc(/C=N/NC(=O)COc2cccc(C)c2)ccc1OC(=O)c1cccs1	none
CCn1c(SCc2cccc(F)c2)nc2c(c1=O)SCC2	ALDH1A1 block 14µM (no result: PNC assembly inh, HPGD block)
COc1ccc(N(C(C)C(=O)N/N=C/c2ccc(OC(C)C)cc2)S(C)(=O)=O)cc1 (stereo unspecified)	ALDH1A1 block 14µM
COc1cc(CN2CCN(C(=O)CC(C)C)CC2)cc(OC)c1OC	PNC assembly inh inconclusive
CC(C)Cc1nnc(NC(=O)CSc2nc(-c3ccccc3)cc(=O)[nH]2)s1	none (no result: PNC assembly inh, HPGD block)
O=C(c1ccc(S(=O)(=O)Nc2ccc(F)cc2)cc1)N1CCN(c2ccccn2)CC1	none (no result: PNC assembly inh, HPGD block)
O=C(CSc1nnnn1C1CCCCC1)Nc1ccccc1N1CCOCC1	ALDH1A1 block 28µM (no result: PNC assembly inh, HPGD block)
CCOC(=O)c1sc2nc3c(cc2c1N)C(=O)CC(C)(C)C3	ALDH1A1 block 0.5µM
CCO[C@@H]1OC(C(=O)NCc2ccccc2)=C[C@H](c2ccc(Br)cc2)[C@H]1CCCO	none (no result: PNC assembly inh, HPGD block)
O=C(CN1CCN(c2ccccc2F)CC1)NC(=O)NCc1ccccc1	none (no result: PNC assembly inh, HPGD block)
CCc1cccc(C)c1NC(=S)NCC1CCN(c2ccc(OC)cc2)C1 (stereo unspecified)	ALDH1A1 block 10µM (no result: PNC assembly inh, HPGD block)
CCn1c(C)nc2cc(C(=O)N/N=C/c3ccc(O)c(O)c3O)ccc21	ALDH1A1 block 1.41µM (no result: PNC assembly inh, HPGD block)
O=C(c1ccc2nc[nH]c2c1)N1CCc2ccccc2C1	none (no result: PNC assembly inh, HPGD block)
COc1cc(-c2cc(OC)c3c(C)oc(C)c3c(=O)c2)ccc1O	PNC assembly inh inconclusive, HPGD block inconclusive
O=C(NC(=S)NCc1ccccc1)c1ccccc1[N+](=O)[O-]	none (no result: PNC assembly inh, HPGD block)
CNC(=O)/C(C#N)=C/c1c(N(Cc2ccccc2)Cc2ccccc2)nc2c(C)cccn2c1=O	none
Cc1nnc(SCCn2c(N(C)Cc3ccccc3)nc3c2c(=O)[nH]c(=O)n3C)s1	none
O=C(c1ccccc1CCc1ccccc1)N1CCN(c2ccccn2)CC1	ALDH1A1 block inconclusive, PNC assembly inh -83.7, HPGD block inconclusive
O=C(NCc1cccnc1)C1COc2ccccc2O1 (stereo unspecified)	none
O=[N+]([O-])c1cccc(Cl)c1Cl	none (no result: PNC assembly inh)
Cn1cnnc1SCC(=O)Nc1ccc2c(c1)CCC2	none
C#CCn1cnc2c(cnn2-c2ccc(C)c(C)c2)c1=O	ALDH1A1 block 14µM
CCN(CC(=O)NCc1cccs1)C(=O)c1ccc(S(=O)(=O)N(C)C)cc1	none (no result: PNC assembly inh, HPGD block)
CCOC(=O)c1ccc(CNCc2ccc(C)cc2)cc1	none
S=C(NC1CCCCC1)N1CCN(C/C=C/c2ccccc2)CC1	PNC assembly inh inconclusive
COc1cc(CCCN2C(=S)NC[C@@H]2c2ccccc2)cc(OC)c1OC	none (no result: PNC assembly inh, HPGD block)
CCN(CC)CCCNC(=O)c1ccc2c(SCC(=O)O)c3c(nc2c1)CCC3	none
COc1ccc(C2N(C(=O)CN3CCOCC3)CCN2S(=O)(=O)c2ccccc2)cc1 (stereo unspecified)	none
O=C(COC(=O)Cc1ccsc1)Nc1ccc(Cl)c(S(=O)(=O)N2CCOCC2)c1	PNC assembly inh -87
CC(C(=O)NC1CCCC1)N1CCN(Cc2ccccc2)CC1 (stereo unspecified)	ALDH1A1 block 3.55µM (no result: PNC assembly inh, HPGD block)
CCOCCCNC(=O)C(c1ccccc1)N(Cc1ccc2c(c1)OCO2)C(=O)c1ccccc1O (stereo unspecified)	ALDH1A1 block 10µM (no result: PNC assembly inh, HPGD block)
O=C(c1ccccc1)c1cc([N+](=O)[O-])ccc1N1CCOCC1	ALDH1A1 block inconclusive, PNC assembly inh -112
COc1ccc(CC(=S)N2CCOCC2)cc1	ALDH1A1 block 8.9µM, PNC assembly inh inconclusive, HPGD block inconclusive
NC(=O)C1CCN(C(=S)NCc2ccc3c(c2)OCO3)CC1	none (no result: PNC assembly inh, HPGD block)
Cc1cnc(CNc2ncncc2-c2cccnc2)cn1	none (no result: PNC assembly inh, HPGD block)
CCC1(C)Cc2c(sc3nnn(Cc4ccccc4Cl)c(=O)c23)CO1 (stereo unspecified)	none
O=C1CC(Sc2ncccn2)C(=O)N1c1ccccc1 (stereo unspecified)	ALDH1A1 block 22µM, PNC assembly inh inconclusive
COc1ccc(Cl)cc1NC(=S)NCCc1ccc(S(N)(=O)=O)cc1	ALDH1A1 block 6.3µM (no result: PNC assembly inh, HPGD block)
CCN1C(=O)CSc2ccc(C(=O)NCc3ccco3)cc21	ALDH1A1 block 12.6µM
O=C(c1cccs1)N1CCC(c2ccccc2)C1 (stereo unspecified)	none
Cc1ccc(S(=O)(=O)NCC(c2ccccc2)N2CCN(CCC#N)CC2)cc1 (stereo unspecified)	PNC assembly inh inconclusive
Cc1ccc(-c2c(C(=O)NCc3ccc(F)cc3)oc(=O)c3ccccc23)cc1	ALDH1A1 block 7.1µM, PNC assembly inh inconclusive
COc1ccccc1NC(=O)Cn1cnc2c(cnn2-c2ccccc2)c1=O	none
O=S(=O)(c1ccc2c(c1)nc(COc1ccc(Cl)cc1)n2CC1CCCO1)N1CCOCC1 (stereo unspecified)	PNC assembly inh inconclusive
COc1ccc2nc3oc(C(=O)N4CCN(c5cccc(Cl)c5)CC4)cc3cc2c1	PNC assembly inh -87
